Only some compounds are listed: those with a hit (about 18% of all), similar ones and a draw of the others.
PLK1 PBD block = inhibitors of human PLK1 polo-box domain binding | Plk1 PBD binding of FITC phosphopeptide, fluorescence polarization | Potency, µM, for the others: max response, negative = inhibition, usual class: inhibitors | 2.8% of 360,000 active | P53350 | AID 720504; further: series mostly up to about 57 µM; nearly all actives have a fitted effect of over 65% in size
Target sequence (P53350 whole entry, looked up, the tested form may be a part): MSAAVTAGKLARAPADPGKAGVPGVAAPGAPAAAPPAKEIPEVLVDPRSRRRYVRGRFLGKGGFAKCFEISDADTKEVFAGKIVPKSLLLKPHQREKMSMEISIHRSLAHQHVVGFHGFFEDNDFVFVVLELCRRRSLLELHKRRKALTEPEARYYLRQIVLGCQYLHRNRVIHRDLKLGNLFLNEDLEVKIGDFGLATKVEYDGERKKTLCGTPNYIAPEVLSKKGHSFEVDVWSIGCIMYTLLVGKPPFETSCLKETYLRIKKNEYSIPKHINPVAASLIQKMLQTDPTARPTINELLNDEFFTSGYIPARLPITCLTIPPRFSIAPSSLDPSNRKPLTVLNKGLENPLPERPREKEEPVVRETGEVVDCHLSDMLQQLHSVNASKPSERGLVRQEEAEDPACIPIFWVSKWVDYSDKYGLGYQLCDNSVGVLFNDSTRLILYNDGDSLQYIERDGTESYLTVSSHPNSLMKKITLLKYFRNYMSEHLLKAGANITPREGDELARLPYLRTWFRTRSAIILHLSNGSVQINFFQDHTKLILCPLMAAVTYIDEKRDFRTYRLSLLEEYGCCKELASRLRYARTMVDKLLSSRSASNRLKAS
TDP1 cell CPT = DT40-hTDP1 cell growth loss with CPT; Potency, µM (series often up to 46.2 µM), for inactives: at the highest dose activity change, negative = growth inhibition, actives largely listed as inhibitors; chicken DT40 Tdp1-/-;hTDP1 cells + 20 nM CPT, ATP luminescence, 48 h; 12% of 420,000 active; further: nearly all actives have a fitted effect of over 55% in size
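Chicken DT40 Tdp1-/- cells complemented with human TDP1, 400 cells/well, exposed to compounds plus 20 nM camptothecin for at least 48 h at 37 C; viability read as ATP content by CellTiter-Glo luminescence.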
TDP1 cell noCPT = qHTS for Inhibitors of human tyrosyl-DNA phosphodiesterase 1 (TDP1): qHTS in cells in absence of CPT. DT40 Tdp1-/- hTDP1 cells, no CPT, ATP luminescence, 48 h. Potency, µM (highest dose often 46.2 µM), without a hit: top-dose activity change, negative = growth inhibition, most hits filed as inhibitors. 15% of 420,000 active. AID 686978, 2013; further: nearly all actives have a fitted effect of over 55% in size
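A cellular qHTS used chicken DT40 cells lacking endogenous Tdp1 but carrying stably transfected human TDP1. Compounds were applied without camptothecin, and cell growth kinetics were judged by ATP-dependent luminescence after ≥48 hr.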
TDP1 block = TDP1 (human) enzyme inhibition. Potency, µM (doses to about 130 µM), inactives show at the top dose activity change, negative = inhibition, usual class: inhibitors. recombinant TDP1, AlphaScreen DNA substrate cleavage. 0.28% of 350,000 active; further: nearly all actives have a fitted effect of over 40% in size
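Signal: AlphaScreen proximity between streptavidin donor and anti-FITC acceptor beads on intact substrate. Reaction: Tdp1 1 nM, substrate 15 nM final, 5 min RT after 15 min compound preincubation.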
VDR inhibitor = vitamin D3 receptor (human) inhibition | Potency, µM, without a hit: max response, negative = inhibition, hits mostly inhibitors | 0.93% of 400,000 active | VDR-SRC2-3 peptide fluorescence polarization, 2 h | P11473
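Fluorescence polarization assay measuring small-molecule disruption of VDR binding to the coregulator peptide SRC2-3. Compounds were pin-transferred (23 nl) into the reagent mix and incubated 2 h at room temperature before reading.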
GCN5L2 inh = inhibitors of human GCN5L2 histone acetyltransferase; GCN5L2 HAT assay, ThioGlo1 CoA-SH fluorescence; Potency, µM (top dose mostly 58.9 µM), for inactives: at the highest dose activity change, negative = inhibition, actives largely listed as inhibitors; Q92830; 0.21% of 390,000 active
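Enzyme at 20nM final was mixed with library compounds for 15 min at room temperature. Peptide H3(1-25) at 75uM, acetyl-CoA at 70uM and ThioGlo1 at 50uM were then added. Plates were read immediately and after 20 min (Ex340nm/Em540nm).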
Numbers without * were called inactive; ? = inconclusive; · = not tested or not shown; [ ] = another dose, or the depositor's remark. The call rests on the fitted dose curve; in most records, active means well fitted curve in the direction sought with a large enough effect; inconclusive means small, poorly fitted or top-dose-only effect, or another doubt; inactive means no such curve, though single readings can be large; an effect the other way counts as inactive or inconclusive. On the % scale 0 is the no-effect control and ±100 the full control effect; potency means the concentration at half of the fitted maximal effect.

SMILES	PLK1 PBD block	TDP1 cell CPT	TDP1 cell noCPT	TDP1 block	VDR inhibitor	GCN5L2 inh
COc1ccccc1NC(=O)C1=C(C)Nc2c(C(=O)Nc3cccc(C)c3)cnn2C1c1ccccc1Cl (stereo not drawn)	·	?	?	5%	15%	-7%
Cc1cc(N2CCN(S(=O)(=O)c3ccc(Cl)cc3)CC2)c2ccccc2n1	-9%	23µM*	21µM*	6%	-2%	-10%
CC1(C)C(=O)OC(c2ccccc2)C(C)(C)C1=O (stereo not drawn)	2%	4%	-14%	·	?	-3%
Cc1ccc(C)n1-c1nnc(N2CCC(C(=O)NCCCN3CCN(C)CC3)CC2)s1	-16%	26µM*	?	·	-13%	?
CCOC(=O)c1c(Nc2ccc(F)cc2)nnc(-c2ccccc2)c1-c1ccccc1	·	23µM*	18µM*	·	-23%	-9%
O=C(COc1ccc(Cl)cc1)Nc1ccc(C(=O)OCc2cc(=O)n3ccsc3n2)cc1	·	15µM*	?	4%	7%	47%
CC(C)(C)C(=O)N1CCC2CC1c1cc(-c3ccc4c(c3)OCO4)ccc12 (stereo not drawn)	-5%	?	23µM*	·	·	·
COc1cc(-c2nc(-c3cccc(Cl)c3)c(-c3ccccc3)[nH]2)cc(OC)c1OC	·	18µM*	16µM*	·	-5%	2%
O=C(CCN1C(=O)/C(=C/c2ccccc2)SC1=S)NNC(=O)c1cccnc1	0%	-29%	?	0%	4%	-2%
CC(=O)Nc1ccc(NC(=O)C(C)OC(=O)C2(c3ccccc3F)CCCC2)cc1 (stereo not drawn)	4%	?	?	0%	-1%	-3%
COc1ccc(-c2nnc(Nc3ccc(OCC(N)=O)cc3)c3ccccc23)cc1	·	-26%	?	3%[12.3 µM]	-4%	14%
COc1cc(NC(=O)c2cc3ccccc3cc2O)c(OC)cc1Cl	-4%	15µM*	10µM*	·	-11%	-24%
O=c1cc(O)c(Cl)c[nH]1	·	3%	-12%	·	6%	5%
Cn1cccc1C(=O)N1CCC2(CCN(Cc3ccccc3)CC2)CC1	·	0%	-6%	·	-2%	9%
O=C(Nc1cccc(Cl)c1)OCCOCCOC(=O)Nc1cccc(Cl)c1	10%	?	16µM*	·	2%	·
CCc1ccc(-n2c(C)cc(/C=N/NC(=O)OC)c2C)cc1	-13%	?	26µM*	1%	3%	2%
Nc1ccccc1SC(CC(=O)c1ccccc1)c1ccc([N+](=O)[O-])cc1 (stereo not drawn)	?	15µM*	16µM*	·	·	·
COc1cc(CN(C(=O)Nc2cccc(Cl)c2)c2ccccn2)cc(OC)c1OC	·	?	?	4%	-1%	-9%
C[C@H](NC(=O)[C@@H]1Cc2ccccc2CN1C(=O)OC(C)(C)C)C(=O)NCc1ccco1	-12%	-9%	20%	5%	-6%	-23%
COc1ccc(C(=O)NCC(c2cccnc2)N2CCN(c3ccccc3OC)CC2)cc1OC (stereo not drawn)	-11%	21µM*	?	0%	-5%	-12%
CCC1=Nc2cc(C(=O)NCCCOC)ccc2Sc2ccc(Br)cc21	·	1.3µM*	1.3µM*	8%	-2%	-3%
O=C(NCc1cccs1)C(=O)NCC(c1ccco1)N1CCN(c2ccc(F)cc2)CC1 (stereo not drawn)	0%	?	23µM*	7%	14%	-15%
O=C(CC1(O)C(=O)Nc2ccc(Br)cc21)c1ccccc1 (stereo not drawn)	-5%	?	26µM*	·	·	·
COc1ccc(C(=O)NNC(=S)NC(=O)C(C)(C)C)cc1	-7%	6.5µM*	7.3µM*	14%	10%	29%
COCCN1CCN(Cc2nc(Cc3ccc(OC)c(OC)c3)no2)CC1	2%	-14%	15%	4%	2%	-6%
SMILES	PLK1 PBD block	TDP1 cell CPT	TDP1 cell noCPT	TDP1 block	VDR inhibitor	GCN5L2 inh
NC1=NC(=O)C(Cc2ccc(F)cc2)S1 (stereo not drawn)	24µM*	-2%	3%	·	-15%	-9%
COc1cc(C(=O)NCC(c2cccnc2)N2CCN(c3ccc(F)cc3)CC2)cc(OC)c1OC (stereo not drawn)	-5%	?	21µM*	2%	-10%	-3%
CCOc1cc(S(=O)(=O)N2CCC(Cc3ccccc3)CC2)c(OCC)cc1-n1cnnn1	-8%	-20%	-28%	12%	-10%	-4%
O=C(NCCN1CCOCC1)c1cnn2c(-c3ccccc3)cc(-c3ccccc3)nc12	-9%	?	23µM*	8%	5%	-5%
CN(C(=O)c1cccc(NC(=O)Cc2ccc(NC(=O)C3CCN(C(=O)CCc4ccccc4)CC3)cc2)c1)C1CCC1	-1%	13µM*	13µM*	·	3%	·
CCOc1cc(-c2cc(-c3ccccc3)nc(N)c2C#N)ccc1O	-3%	23µM*	?	4%	6%	-5%
CC(=O)OC1CCC2(C)C(CCC3(C)C2C(=O)C=C2C4CC(C)(C(=O)OCCN5CCCCC5)CCC4(C)CCC23C)C1(C)C (stereo not drawn)	·	8%	-8%	11%[56.1 µM]	·	·
O=C(CCNC(=O)c1ccc([N+](=O)[O-])cc1)Nc1ccc(F)cc1F	3%	-16%	10%	·	20%	-18%
Cc1cc(C)c2c(NC(=O)c3ccccc3Cl)c(C(=O)Nc3ccc(C)c(C)c3)sc2n1	·	8.2µM*	16µM*	7%	-15%	-3%
Cc1cc(Cl)c2oc(C(=O)N3CCN(c4cnccn4)CC3)c(C)c2c1	2%	?	?	·	·	·
COc1ccc(C(=Cc2ccccc2[N+](=O)[O-])C(=O)O)cc1	-8%	-9%	-8%	·	-24%	·
CCOC(=O)C1(Cc2cccc(Cl)c2)CCCN(C(=O)c2ccnn2C)C1 (stereo not drawn)	-2%	15µM*	?	2%	0%	-1%
C[C@H](O)[C@@H]1CN2CCc3c([nH]c4ccccc34)[C@@H]2C[C@@H]1N(C)C(=S)Nc1ccc(C#N)cc1	-7%	?	?	·	·	·
C=CC(=O)NC(C)(C)Cc1ccccc1	-5%	-31%	-9%	4%	22%	18µM*
O=C(N/N=C/c1cccnc1)c1cc(-c2ccccc2OCc2ccccc2)n[nH]1	-27%	?	23µM*	0%	5%	-3%
CCOc1ccc(S(=O)(=O)N(CC(=O)NCCSCc2ccccc2)c2ccccc2)cc1	·	-24%	-2%	·	8%	-5%
CCCCC12CN3CC(C)(CN(C1)C3c1c(C)[nH]c(=O)[nH]c1=O)C2=O (stereo not drawn)	·	0%	1%	-5%	-9%	0%
COc1ccc(S(=O)(=O)Nc2ccccc2C(=O)NCc2ccco2)cc1	11µM*	21µM*	?	2%	16%	-7%

High-throughput results from PubChem.
